The record followed here is PubChem BioAssay (NCI).

Compounds without any hit were thinned out: in the full panel of roughly 83,000, 20% have a hit.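 For each line, cells grew in 96-well plates with the test compound present at a single concentration for 48 hours.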 The source made the active and inactive calls.

For the experiment, the system named is MCF7 breast. Description: NCI-60 one-dose screen, 48 h (100 = growth as untreated, 0 = no growth, -100 = all killed). To be noted: 10 µM unless noted. The method, then:
Growth inhibition of the MCF7 human tumor cell line is measured as a screen for anti-cancer activity. Cells are grown in 96 well plates and exposed to the test compound for 48 hours. Compounds are tested at a single concentration, which is 10^-5 M for most compounds. The reported endpoint is percent growth (GI% or GIPRCNT), where numbers from 0 - 100% represent growth inhibition, and numbers from -100% - 0 represent cell death. For example, a value of 40 represents 60% growth inhibition. A value of 0 means no net growth occurred over the course of the experiment. A value of -40 indicates 40% of cells at the beginning of the experiment died by the end of the experiment. A value of -100 means all cells are dead at the end of the experiment.
NCI-60 Human Tumor Cell Lines Screen was performed using the standard one-dose NCI protocol, which is described in more detail at https://dtp.cancer.gov/discovery_development/nci-60/default.htm.
Compounds with GIPRCNT values below 10 were considered active. Activity score was based on GIPRCNT using the following formula: […]
Score is 0 for GIPRCNT values of 100 or above, 50 for GIPRCNT values of 0, and 100 for GIPRCNT values of -100.
With `COc1cc(C2C3=C(COC3=O)Nc3c2ccc2c3CCCC2)cc2c1OCO2` (stereo not given), the growth is 16.3% (inactive).

On to `CN(C)c1ncc(-c2ccc(C(F)(F)F)cc2)c(NC2CCCCCC2)n1`, for which the growth was 41.2% (inactive).

For the compound `Cc1oc2nc[nH]c(=O)c2c1C(=O)/C=C/c1ccc(Cl)cc1Cl`, the growth was 39% (inactive).

In the case of `Cc1oc2ncnc(Nc3ccccc3)c2c1C(=O)NCCO`, the growth is 98.6% (inactive).

For the compound `OC1CC2c3ccccc3C1c1ccccc12` (stereo not given), the growth is 98.8% (inactive).

For `O=C(CNC(=O)c1cccc2ccccc12)Nc1ccccc1Oc1ccccc1`, the growth is 11.3% (inactive).

For the compound `Cc1cccc2cc(/C=C/C(=O)/C=C/c3ccc(Cl)cc3)c(=O)[nH]c12`, the growth is 9.87% (active).

For `O=C1N=C(c2c(-c3[nH]c(=O)c4ccc(Br)cc4c3O)c(O)c3ccccc3c2O)C(=O)c2cc(Br)ccc21`, the growth was -35.2% (active).

As to `CCCCCCCN(CCCCCCC)C(=N)c1ccc(OC)c2ccccc12`, the growth is -74.4% (active).

On to `COc1ccc(/C=C\c2cc(OC)c(OC)c(OC)c2)c(NS(=O)(=O)c2ccc(C(C)(C)C)cc2)c1O`, for which the growth was 10.1% (inactive).

For the compound `CCSc1nnc(NC(=O)COc2ccc(Cl)cc2C)s1`, the growth is 91% (inactive).

Take `CC(=O)N1Cc2ccccc2C(C)Cc2cc(Cl)ccc21` (stereo not given): the growth was 102% (inactive).

Regarding `O=C(c1ccncc1)N1N=C(c2ccc(Cl)cc2)CC1c1c[nH]c2ccccc12` (stereo not given), the growth is 70.2% (inactive).

Take `CN(C)C/C=C/C(=O)Nc1cc2c(Nc3ccc(F)c(Cl)c3F)ncnc2cc1OCCOC(F)F`: the growth is 20% (inactive).

Take `C=CCOc1ccc(/C(O)=C2\C(=O)C(=O)N(c3nccs3)C2c2ccccc2F)cc1` (stereo not given): the growth was 112% (inactive).

With `CCn1cc(C(=O)O)c(=O)c2cc(F)c(N3CCN(S(=O)(=O)c4ccc(Cl)cc4Cl)CC3)cc21`, the growth was 89.2% (inactive).

`CC[C@]1(O)C[C@@H]2CN(Cc3c([nH]c4ccccc34)[C@@](C(=O)OC)(c3cc4c(cc3OC)N(C)[C@H]3[C@@](O)(C(=O)OC)[C@H](OC(C)=O)[C@]5(CC)[C@@H]6C[C@@H]6CN6CC[C@]43[C@@H]65)C2)C1`: the growth is 14.8% (inactive).

For the compound `CCN(Cc1ccc(CN(CC)C(=O)C(Br)Br)cc1)C(=O)C(Br)Br`, the growth was 24.4% (inactive).

As to `COc1cc(NCCN=C(N)NC(N)=NC(C)C)c2ncccc2c1`, the growth was -55.7% (active).

In the case of `Cc1ccc(-c2csc3nc(C)c(CCCl)c(=O)n23)cc1`, the growth was 78.3% (inactive).

Take `CN(C)C/C=C/C(=O)Nc1cc2c(Nc3cccc(Cl)c3F)ncnc2cc1OCCOC(F)F`: the growth was 35.1% (inactive).

Consider `CCC1CCc2nc3sc(C(=O)Nc4cccc(C)c4)c(N)c3cc2C1` (stereo not given), for which the growth was 18.7% (inactive).

For `CCn1cc(C(=O)O)c(=O)c2cc(F)c(N3CCN(S(=O)(=O)c4cccc5ccccc45)CC3)cc21`, the growth is 14.6% (inactive).

Consider `COc1cc2c3c(c(=O)oc2cc1OS(=O)(=O)c1ccc(C(F)(F)F)cc1)CCCCC3`, for which the growth was 89.6% (inactive).

Take `O=C(C[N+](=O)[O-])c1ccc(Cl)cc1`: the growth was 100% (inactive).

On to `CC/C=C\C/C=C\C[C@H]1C/C=C2/C(=O)C=C[C@H]2C/C=C\CCC(=O)O1`, for which the growth was 20% (inactive).

With `NC(=O)NC(=O)/C=C/C(=O)OCCCl`, the growth is 92.2% (inactive).

On to `CC(Br)C(OC(=O)c1ccccc1Cl)c1cc2c(cc1Br)OCO2` (stereo not given), for which the growth is 95.2% (inactive).

`CCC(=O)Oc1ccc2c(c1)CC[C@@H]1[C@@H]2CC[C@]2(C)C[C@H](OC(=O)CC)C[C@@H]12`: the growth is 68.5% (inactive).

For `c1ccc2nc(-c3ccc4ccccc4n3)ccc2c1`, the growth was 61.8% (inactive).

As to `CCCCn1c(=O)c(C2CNC(=O)c3ccccc3N2)cc2ccccc21` (stereo not given), the growth is 99.6% (inactive).

With `CC(C)(C)OC(=O)N1C/C(=C\c2cccs2)C(=O)/C(=C/c2cccs2)C1`, the growth is 39.1% (inactive).

As for `O=C(CCC(=O)OC1CCCC1)OC1CCCC1`, the growth is 95.2% (inactive).

As for `O=C(O)C(Cc1ccccc1)N1C(=O)/C(=C/C(Cl)=C/c2ccc([N+](=O)[O-])cc2)SC1=S` (stereo not given), the growth was 26.1% (inactive).

Regarding `CCN(C(=O)c1cc2ncccc2[nH]1)[C@H]1CCC[C@@H](NCc2cccc(F)c2)C1`, the growth is 95.7% (inactive).

Consider `O=C(CSc1nc(-c2ccc(Cl)cc2)cn1-c1ccc(Cl)cc1)c1ccc(Br)cc1`, for which the growth is 83.9% (inactive).

As for `COc1cc(/C=C2\CCCC3=C2NC(C)=NC3c2cc(OC)c(OC)c(OC)c2)cc(OC)c1OC` (stereo not given), the growth was 23% (inactive).

Regarding `CCC(c1ccc(OC)cc1)C(CC)c1ccc(O)c(CN2CCCC2)c1` (stereo not given), the growth is -44.4% (active).

For `Cc1sc2nc(CSc3nnc(-c4ccco4)o3)[nH]c(=O)c2c1C`, the growth was 104% (inactive).

As to `N#CC1=C(N)OC2=C(C(=O)CCC2)C1c1ccco1` (stereo not given), the growth was 95.5% (inactive).
